miR-21 act – qHTS Assay for Modulators of miRNAs and/orActivators of miR-21; HeLa miR-21 FLuc reporter, luciferase, 48 h; Potency, µM (doses to about 38.3 µM), without a hit: at the highest dose activity change, positive = activation, hits mostly activators; 340,000 tested, under 10 active; AID 2288, 2010;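 also: % of control where 0% means no effect; miR-21 action dims this reporter so a rising signal means less miR-21 action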
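HeLa miR-21-FLuc reporter line, endogenous miR-21; 2000 cells/well in DMEM/10% FBS; compound titration up to ~40uM final, 48 h, 37 degree Celsius; luciferase detection reagent, 15 min lysis, CCD luminescence.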
Nrf2 inh – Nrf2 qHTS screen for inhibitors | A549 ARE-Fluc reporter, luciferase luminescence, 18-24 h | Potency, µM (series often up to 46 µM), without a hit: top-dose activity change, negative = inhibition, most hits filed as inhibitors | 360,000 tested, 2.1% active; also: potency is read from the fitted curve at half-maximal effect; % is scaled to controls: 0 for no effect and ±100 for the full control effect; nearly all actives have a fitted effect of over 60% in size
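Nrf2 function is reported as luminescence of an ARE-controlled luciferase in A549 cells. Compounds were tested at several concentrations, and a CellTiter-Fluor read on the same wells flagged cytotoxicity.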
Nrf2 ARE act – qHTS of Nrf2 Activators | AREc32 ARE-luciferase reporter (MCF7-derived line), luminescence, 24 h | Potency, µM (doses to about 46.1 µM), inactives show at the highest dose activation, actives largely listed as activators | 410,000 tested, 0.31% active | AID 624171, 2012; also: potency is read from the fitted curve at half-maximal effect; % of control where 0% means no effect; nearly all actives have a fitted effect of over 65% in size
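Cells of the AREc32 ARE-luciferase line are plated in OPTI-MEM containing 5% FBS and left overnight at 37 deg C. Compounds are pinned in, incubation continues 24 hr, and firefly luciferase signal is then measured.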
Mito fusion yeast – qHTS Assay for Small Molecule Inhibitors of Mitochondrial Division or Activators of Mitochondrial Fusion. S. cerevisiae fusion-defective mutant growth rescue, CellTiterGlo 48 h. Potency, µM (titrated, usually from 46.1 µM), for inactives: at the highest dose growth rescue (activation), usual class: activators. 320,000 tested, 0.23% active. AID 485298, 2010; also: potency is read from the fitted curve at half-maximal effect; % of control where 0% means no effect; nearly all actives have a fitted effect of over 45% in size
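Yeast fusion mutant, YPEG (non-fermentable carbon), compound, 48 h at 37C non-permissive; CellTiterGlo added, 10 min RT, luminescence read. Rescued growth = division inhibition.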
GRP78 ERSR act – qHTS for Inducers of the Endoplasmic Reticulum Stress Response (ERSR) in Human Glioma: qHTS. Potency, µM, for inactives: top-dose activation, most hits filed as activators. AID 602332, 2012. U87-MG GRP78 promoter luciferase reporter, 16 h. 420,000 tested, 0.02% active; also: potency is read from the fitted curve at half-maximal effect; series mostly up to about 76 µM; % of control where 0% means no effect; nearly all actives have a fitted effect of over 35% in size
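Stably transfected U87-MG human glioma cells carrying a GRP78-based luminescent sensor were seeded at 1000 cells/well, pin-dosed with compounds and incubated 16 h. Luciferase reagent was then added, and end-point luminescence was read after 10 min at room temperature.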
A549 tox – Nrf2 qHTS screen for inhibitors: counterscreen for cytotoxicity; 390,000 tested, 0.16% active; AID 504648, 2011; A549 ARE-Fluc cells, CellTiter-Fluor viability, 18-24 h; Potency, µM (top dose mostly 46 µM), without a hit: at the highest dose activity change, negative = cytotoxicity, hits mostly inhibitors; also: potency is read from the fitted curve at half-maximal effect; % is scaled to controls: 0 for no effect and ±100 for the full control effect
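Cytotoxicity counterscreen: CellTiter-Fluor fluorescence was measured in A549 ARE_Fluc cells after 18-24 h of compound exposure in a concentration series. The subsequent BugLite luminescent read reports ARE-luciferase activity.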
Numbers without * were called inactive; u = inconclusive; x = no result shown; ! = not confirmed by another sample; [ ] = dose if it differs, or a comment. The list is not random: actives were taken first. Their share in the collection is about 2.3%. Calls follow the shape of the dose curve; as a rule, active = well fitted curve in the direction sought with a large enough effect; inconclusive = small, poorly fitted or top-dose-only effect, or another doubt; inactive = no such curve, though single readings can be large; an effect the other way counts as inactive or inconclusive.

SMILES	miR-21 act	Nrf2 inh	Nrf2 ARE act	Mito fusion yeast	GRP78 ERSR act	A549 tox
CC(=O)N1CCCc2cc(S(=O)(=O)N3CCCC(C(=O)N4CCN(c5ccccc5)CC4)C3)ccc21 (stereo not drawn)	u	13µM*	-0.2%	7.2%	-2.8%	-6.5%
C#CC(C)(C)NC(=O)c1ccc(-c2ccccc2F)cc1	-64.5%	28.1%	0.3%	2.3%	1.5%	9.6%
Cc1cccc(NC(=O)CSc2nc3ccccc3c(=O)n2C)c1	3.4%	11.6µM*	0.4%	0.6%	-4.0%	-5.0%
CC1=C(C(N)=O)C(c2cccs2)n2nc(-c3cccc(Cl)c3)nc2N1 (stereo not drawn)	-3.0%	13µM*	17.8%	0.6%	-7.3%	0.0%
O=C(NCc1ccc(F)cc1)c1ccc2oc(=O)n(Cc3ccccc3)c2c1	8.6%	x	1.0%	x	-1.9%	4.3%
CCNC(=S)N1CCN(c2cccc(C(F)(F)F)c2)CC1	6.9%	-25.0%	-0.3%	5.4%	-3.4%	-1.5%
Cn1nc(-c2ccccc2F)c2cc(C(=O)Nc3ccc4c(c3)OCCO4)sc21	5.6%	14.6µM*	6.1%	9.3%	-0.7%	u
Cc1ccc(NC(=O)CSc2nnc(CCCCCNC(=O)OC(C)(C)C)o2)c(C)c1	3.8%	16.4µM*	-0.7%	-2.8%	-1.7%	-14.2%
COCc1ccc(C(=O)N(C)CC2CCCN(CCc3ccc(OC)cc3)C2)o1 (stereo not drawn)	-63.0%	u	0.7%	5.7%	-1.0%	-1.1%
Nc1nc(SCc2ccccc2)c2ncn(Cc3ccccc3)c2n1	x	-26.2%	5.5%	x	3.4%	-5.5%
CN(c1ccccc1)P(=O)(N(C)c1ccccc1)N(C)c1ccccc1	u	16.4µM*	-0.2%	15.6%	-1.6%	u
COc1ccccc1C#CC1=CC(=O)CC(C)(C)C1	x	x	14.1µM*	x	-2.1%	x
O=C(NC1CC2CCC(C1)N2Cc1nnnn1Cc1ccco1)NC12CC3CC(CC(C3)C1)C2 (stereo not drawn)	4.2%	4.11µM*	1.8%	2.2%	-5.3%	-28.0%
CCn1c(SCC(=O)N2c3ccccc3Sc3ccccc32)nnc1-c1ccco1	-5.8%	23.1µM*	3.1%	9.0%	-3.4%	-10.4%
CCc1nnc(NC(=O)CSc2nnc(-c3ccco3)n2CCOC)s1	0.1%	-1.6%	-0.8%	5.62µM*	-3.9%	1.7%
Cc1ccc(NC(=S)NCCSc2ccc(Cl)cc2)cc1	2.6%	u	-0.7%	8.9%	-5.1%	-19.4%
O=C(COc1ccc(F)cc1)Nc1ccccc1C(=O)OCc1cc(=O)n2nc(C3CC3)sc2n1	-11.1%	x	2.3%	x	-1.6%	0.4%
CC(C)(C)OC(=O)C[C@H]1C/C=C\C[C@@H](CC(=O)N[C@@H](CO)Cc2ccccc2)C(=O)N2CCC[C@@H]2COC1=O	x	-3.3%	-0.1%	x	-2.8%	-5.3%
COc1ccc(-c2ccc([C@H]3[C@@H]4C=CCC[C@@]4(C)C(=O)N3Cc3ccccc3)c(F)c2)cc1OC	19.7%	20.6µM*	-1.0%	-3.4%	-2.1%	-5.6%
N#C/C(=C/c1ccc(N2CCCCCC2)o1)c1cccc(F)c1	-0.5%	x	12.6µM*	-1.0%	u	u
CCC(C)c1ccccc1NC(=O)COC(=O)c1ccc2[nH]c3c(c2c1)CCCC3 (stereo not drawn)	24.8%	20.6µM*	1.7%[9.22 µM]	13.3%	-4.5%	u
CN(C)c1ccc(/C=C2/C[N+](C)(C)C/C(=C/c3ccc(N(C)C)cc3)C2=O)cc1	x	u	25.2%	x	-5.7%	14.6µM*
O=C(CN(C(=O)c1csnn1)c1ccc(F)c(Cl)c1)NCc1ccc(F)cc1	0.9%	0.7%	-0.5%	-1.7%	-7.4%	-2.2%
COc1ccccc1NC(=O)c1ccc(NC(=O)c2cc3c(s2)CCC3)cc1	0.2%	23.1µM*	1.9%	-3.6%	-4.9%	0.3%
CC(=O)N1CCCc2cc(S(=O)(=O)N3CCCC(C(=O)N4CCN(c5cc(C)ccc5C)CC4)C3)ccc21 (stereo not drawn)	u	7.31µM*	-0.8%	-9.0%	-8.0%	-10.3%
SMILES	miR-21 act	Nrf2 inh	Nrf2 ARE act	Mito fusion yeast	GRP78 ERSR act	A549 tox
Cc1ccc(CNC(=O)c2nc(S(=O)(=O)Cc3ccc(C)cc3)ncc2Cl)cc1	12.0%	11.6µM*	9.6%	x	3.7%	-19.8%
CCn1nc(C)c2c(-c3ccccc3)cc(=O)n(C(C)C(=O)NCCc3ccccc3)c21 (stereo not drawn)	3.2%	18.4µM*	5.3%	x	2.0%	-11.1%
COc1ccc(CCc2nnc(CCC(=O)N(C)Cc3ccnc4ccccc34)o2)cc1	10.5%	20.6µM*	4.3%	0.9%	3.5%	u
C/C(=N\NC(=O)c1cc(-c2cccc(OC(C)C)c2)nc2ccccc12)c1cccnc1	5.7%	-8.9%	0.2%	-2.2%	-4.4%	7.1%
Cn1c(NC2=NC3(CCCC3)C3=C(CCCC3=O)N2)nc2ccccc21	x	-14.8%	x	x	x	4.7%
Cc1ccc(C)c(NC(=O)CCn2cnnn2)c1	-0.2%	u	0.0%	-19.5%	0.3%	2.7%
Cc1cccc(NC(=O)CSc2nnc(-c3ccccc3)n2N)c1	-17.3%	4.8%	-0.4%	-5.0%	-0.5%	-7.5%
COc1ccc(-c2cc(C(=O)NCCCN3CCOCC3)c3cc(C(C)C)ccc3n2)cc1	-0.7%	-1.6%	3.6%	-21.7%	-8.2%	0.2%
N#C/C(=C/c1ccc(N2CCOCC2)o1)c1ccc(Br)cc1	0.4%	6.7%	11.2µM*	-3.4%	7.7%	-18.7%
O=[N+]([O-])c1ccc(S(=O)(=O)NCCN2CCOCC2)cc1	-37.9%	3.3%	-0.3%	4.9%	-5.3%	0.7%
COc1cc(S(=O)(=O)NCc2ccccc2Cl)ccc1-n1cnnn1	-2.9%	-10.6%	-0.3%	9.3%	0.2%	3.0%
N#CC(C#N)=C(Nc1ccc(F)cc1)SCc1cccc(F)c1	u	4.61µM*	u	5.4%	-3.7%	u
C=CCn1c(SCC(=O)N2c3ccccc3Sc3ccccc32)nnc1-c1ccco1	-0.3%	-0.4%	3.7%	0.1%	0.6%	-5.6%
O=C(Nc1cccnc1Cl)c1ccc(Cl)c([N+](=O)[O-])c1	-1.6%	1.4%	0.0%	x	-1.1%	-6.1%
CC(C)Oc1ccc2c(=O)c(-c3ccccc3)coc2c1	-44.7%	u	1.1%	25.1µM*!	-3.7%	-10.4%
CCOc1ccccc1NC(=O)Cc1coc2cc(C)ccc12	-12.0%	x	3.7%	27.5%	-5.2%	1.0%
Cc1c(Cl)cccc1-c1ccc(C(=O)Nc2ccc3oc(-c4cccnc4)nc3c2)o1	-0.4%	u	3.3%	x	-0.1%	0.2%
CCN(CC)S(=O)(=O)c1cccc(NC(=O)C2CC(=O)N(c3ccc4c(c3)OCCO4)C2)c1 (stereo not drawn)	x	23.1µM*	0.1%	-0.8%	-0.7%	-14.5%
Oc1ccc(CNCc2ccccc2F)c2cccnc12	x	1.3µM*	x	x	x	-10.5%

Compound activity (PubChem)
